Source: PubChem (National Center for Advancing Translational Sciences (NCATS))
In the library only some 21% were active in any assay of this set; here they are far more common.
Pf growth 48h: Primary qHTS for delayed death inhibitors of the malarial parasite plastid, 48 hour incubation; P. falciparum luciferase growth in erythrocytes, 48 h; Potency, µM (highest dose often 28.7 µM), for inactives: at the top dose activity change, negative = inhibition, actives largely listed as inhibitors; 5.9% of 310,000 active; AID 504832, 2011; also: potency is read from the fitted curve at half-maximal effect; % is scaled to controls: 0 for no effect and ±100 for the full control effect
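Compounds are pin-transferred into medium, infected erythrocytes (2% hematocrit, 0.1% parasitemia final) are added, and plates sit one parasite generation at 37 C in 5% CO2. Detection reagent is then added and luminescence measured.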
Sm TGR block: qHTS Assay for the Inhibitors of Schistosoma Mansoni Peroxiredoxins; Schistosoma mansoni thioredoxin glutathione reductase (TGR), Q962Y6; purified TGR, DTNB reduction, TNB absorbance 405 nm; Potency, µM (doses to about 114 µM), without a hit: top-dose activity change, negative = inhibition, actives largely listed as inhibitors; 3% of 360,000 active; AID 485364, 2010; also: potency is read from the fitted curve at half-maximal effect; % is scaled to controls: 0 for no effect and ±100 for the full control effect; nearly all actives have a fitted effect of over 60% in size
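First, TGR (20 nM dispensed) and NADPH were mixed with compound. Second, a 15 min room-temperature incubation followed. Third, further NADPH and then DTNB were added to start the reaction. Finally, TNB absorbance was monitored kinetically.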
Cycloheximide cs: Cycloheximide Counterscreen for Small Molecule Inhibitors of Shiga Toxin; cell reporter, cycloheximide protein synthesis inhibition counterscreen; max response, %; 12% of 300,000 active; in the data active = max response mostly above about 13%, no sharp cut-off; inactive = mostly below about 14%; also: read at 38.3 µM for the half of the compounds with a filed dose; 0% is about no effect
Pf growth 96h: Primary qHTS for delayed death inhibitors of the malarial parasite plastid, 96 hour incubation. P. falciparum luciferase reporter growth, 96 h. Potency, µM (titrated, usually from 28.7 µM), inactives show at the top dose activity change, negative = inhibition, hits mostly inhibitors. 6.9% of 320,000 active. AID 504834, 2011; also: potency is read from the fitted curve at half-maximal effect; % is scaled to controls: 0 for no effect and ±100 for the full control effect
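96 h incubation, 37 C, 5% CO2, of luciferase-reporter P. falciparum-infected RBCs (2% hematocrit, 0.05% parasitemia final) with test compounds; endpoint luminescence.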
Shiga toxin inh: A qHTS for Small Molecule Inhibitors of Shiga Toxin; Vero cells, Shiga toxin protein synthesis inhibition reporter; inhibition, % at 38.7 µM; 9.2% of 290,000 active; in the data active = inhibition mostly above about 28%, no sharp cut-off; inactive = mostly below about 43%; also: 0% is about no effect
NS1 function inh: qHTS Assay for Inhibitors of Influenza NS1 Protein Function; Potency, µM (highest dose often 46.1 µM), for the others: top-dose activity, positive = more growth; AID 2326, 2010; 0.4% of 270,000 active; calls by dose curve; also: potency is read from the fitted curve at half-maximal effect; actives are rising curves; nearly all actives have a fitted effect of over 50% in size
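OD600 was taken as the measure of yeast growth restored by compound in an NS1-expressing S. cerevisiae strain. Cells had been washed out of glucose medium and diluted 1:100 into galactose -URA medium, pH 6.0.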
Starred values were filed as active, the others as inactive; ? = inconclusive; nt = no result given; [ ] = remark or other dose. Unless noted, calls follow the shape of the dose curve; as a rule, active = well fitted curve in the direction sought with a large enough effect; inconclusive = small, poorly fitted or top-dose-only effect, or another doubt; inactive = no such curve, though single readings can be large; an effect the other way counts as inactive or inconclusive.

SMILES	Pf growth 48h	Sm TGR block	Cycloheximide cs	Pf growth 96h	Shiga toxin inh	NS1 function inh
Cc1cc2nc(N3C(=O)CNC3=S)sc2cc1C	49%	nt	23*	-3%	20	-32%
COC(=O)c1sccc1S(=O)(=O)N(CC(=O)Nc1ccccc1F)c1ccccc1	nt	-13%	nt	nt	nt	nt
CCN(CC)CCCNc1oc(/C=C/c2ccccc2)nc1C#N	2%	3%	22*	1%	24	1%
O=C(Nc1nc(-c2ccc3c(c2)OCO3)cs1)C1COc2ccccc2O1 (stereo unspecified)	20%	8%	16*	15%	-21	?
COc1cccc(N2CCN(C(=O)c3ccc(Cl)c(NC4=NC5CS(=O)(=O)CC5S4)c3)CC2)c1 (stereo unspecified)	-23%	-9%	-4	3%	-5	9%
COc1ccc2cc(CCNC(=O)c3ccc(S(=O)(=O)N4CCOCC4)cc3)c(=O)[nH]c2c1	10µM*	1%	8	?	-4	-19%
CN(C)c1ccc(/C=C(\NC(=O)c2ccccc2)C(=O)NCCN2CCOCC2)cc1	10%	5%	-5	9.3µM*	-7	-3%
Cc1nn(-c2ccccc2)c(C)c1/C=N/NC(=O)c1cc(O)cc(O)c1	?	-22%	-2	?	-4	-2%
O=C1CCC(O)CCN1CCSc1ccccc1 (stereo unspecified)	34%	1%	34*	109%	50*	20%
CCN1CCN(C(=O)c2cnn3c(C(F)F)cc(-c4ccc(C)cc4)nc23)CC1	?	-1%	-3	7.4µM*	-15	0%
CCOC(=O)N1CCC(NC(=O)c2ccc3c(c2)N(Cc2ccc(C)cc2)CCS3)CC1	?	1%	-3	?	6	0%
CC1CCC(C(C)C)C(OCC(O)C[N+]2(C)CCCCC2)C1 (stereo unspecified)	?	7%	0	92%	4	0%
COc1ccc(S(=O)(=O)N(C)C)cc1NC(C)C(=O)Nc1cccc(C#N)c1 (stereo unspecified)	2.9µM*	-11%	-2	?	8	nt
Cc1ccc(Oc2ccc(-c3nc(N)nc(N)n3)cc2)cc1	82%	6%	12*	-6%	29	-61%
O=[N+]([O-])c1ccc(Sc2cccc[n+]2[O-])c2nonc12	2.9µM*	0.28µM*	3	0.83µM*	-2	-66%
O=[N+]([O-])c1ccc2c(c1N1CCCCC1)=NC1(CCCCC1)[N+]=2[O-]	1%	0%	2	12%	2	5%
CCCCC1(Cc2ccc(OC)c([N+](=O)[O-])c2)C(=O)N(c2ccccc2)N(c2ccccc2)C1=O	1.5µM*	17%	-1	?	-10	9%
N[C@@H](CSc1nc2ccccn2c1[N+](=O)[O-])C(=O)O	nt	nt	nt	nt	nt	19%
Cc1cc(NC(=O)C2COc3ccccc3O2)no1 (stereo unspecified)	54%	-15%	37*	-27%	61*	10%
CSc1nsc(SCC(=O)N2CCCCC2)n1	80%	3%	53*	-4%	93*	nt
CCn1c(=O)c2sccc2n2c(CCCC(=O)N3CCN(c4ccccn4)CC3)nnc12	10µM*	6%	6	?	5	4%
O=C(Nc1nnc(S(=O)(=O)N2CCCc3ccccc32)s1)c1ccc(Cl)cc1	nt	7%	nt	nt	nt	nt
COc1ccc2nc(SCC(=O)NCc3ccccc3)[nH]c2c1	10%	-23%	0	?	-7	16%
O=C(Nc1cc(S(=O)(=O)N2CCOCC2)ccc1N1CCOCC1)c1ccc(S(=O)(=O)N2CCCCC2)cc1	12µM*	18%	-4	?	-17	-3%
COc1ccc(Nc2oc(COc3cccc(C)c3)nc2C#N)cc1	?	-15%	60*	-1%[5.75 µM]	76*	4%
SMILES	Pf growth 48h	Sm TGR block	Cycloheximide cs	Pf growth 96h	Shiga toxin inh	NS1 function inh
O=c1oc2cc(O)ccc2cc1-c1nc(-c2ccc(Cl)c(Cl)c2)cs1	nt	-2%	nt	nt	nt	nt
O=S(=O)(c1ccc(Cl)c(NC(=S)Nc2cccc(O)c2)c1)N1CCOCC1	28%	11µM*	-1	18%	28	11%
Oc1c(C(c2ccc(F)cc2)N2CCc3ccccc3C2)sc2ncnn12 (stereo unspecified)	-21%	-9%	-2	?	-8	8%
CCNc1oc(COc2cccc(C)c2)nc1C#N	-3%	-3%	23*	?	48	-11%
CN(C)S(=O)(=O)c1cc(NC(=O)CN2CCN(c3ccccc3)CC2)ccc1Cl	-20%	3%	3	?	-6	-7%
CSc1ccc(CNc2ccc(Cl)cc2)cc1	60%	-25%	27*	137%	79*	0%
CN(C)N1C(N)=C(C#N)C(c2cccc([N+](=O)[O-])c2)C2=C1CC(C)(C)CC2=O (stereo unspecified)	?	-10%	-10	15%	9	5%
COc1ccc(N(CC(=O)NC2CCCC2)C(=O)Cn2nnc(-c3ccc(C)cc3)n2)cc1OC	?	2%	-5	10µM*	-5	-13%
S=c1[nH]nc(-c2ccccc2)n1/N=C/C=C/c1ccco1	15%	?	-5	48%	-8	12%
COC(=O)c1c(C(=O)OC)c(-c2cccc(Cl)c2)n2c1CS(=O)C2 (stereo unspecified)	?	-2%	1	29%	10	nt
Cc1onc(-c2c(Cl)cccc2Cl)c1C(=O)N=C(N)N1CCCC1	27%	5%	-4	-28%	-4	-2%
Cc1ccc(OCc2cc(C(=O)N3CCCC3)no2)cn1	84%	-4%	44*	15%	74*	-16%
Cc1cc(Cl)c(S(=O)(=O)N2CCN(c3ccccn3)CC2)cc1OCC(N)=O	?	9%	8	?	-3	-5%
